# Screening data: PubChem BioAssay, National Center for Advancing Translational Sciences (NCATS)
# A selection: hits, their analogues and other compounds. The true share with any hit is near 9.3%.
# ELG1 repair inh – inhibitors of ELG1-dependent DNA repair in HEK293T cells. HEK293T ELG1-luciferase reporter, luminescence, 16 h; DNA damage induced by 5-fluorouridine. Potency, µM (highest dose often 46.1 µM), usual class: inhibitors. hit rate 2.3% among 330,000; further: nearly all actives have a fitted effect of over 55% in size
#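 5-Fluorouridine DNA damage + compound/DMSO, 2,000 cells/well, 16 h, 37 °C/5% CO2. ONE-Glo, 30 min RT, luminescence. Readout = decrease in reporter signal.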
# NPC1 promoter act – activators of NPC1 promoter; Huh7 NPC1 promoter luciferase reporter, 24 h; hit rate 2.4% among 320,000; Potency, µM (highest dose often 9.22 µM), usual class: activators; AID 485313; further: nearly all actives have a fitted effect of over 60% in size
#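 Huh7 reporter cells (NPC1 promoter driving luciferase) are dosed with compound for 24 h at 37 °C, 5% CO2; luciferase detection reagent is then added and luminescence measured after 10 min at ambient temperature.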
# Rab9 promoter act – activators of Rab9 promoter; AID 485297; Huh7 Rab9 promoter-luciferase reporter, luminescence, 24 h; Potency, µM (highest dose often 9.22 µM), actives largely listed as activators; hit rate 2.8% among 320,000; further: nearly all actives have a fitted effect of over 60% in size
#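 Luminescence read-out: Huh7 cells stably expressing Rab9-luciferase, treated 24 h with compound at 37 °C, then lysed with luciferase reagent for 10 min at ambient before reading.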
# SMN2 splice up – SMN2 splice variant enhancement | HEK293 SMN2-luciferase splicing reporter, luminescence, 30-36 h | AID 1458 | Potency, µM (doses to about 46.1 µM), actives largely listed as activators | hit rate 2.8% among 210,000; further: nearly all actives have a fitted effect of over 55% in size
#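 HEK293 cells carry an SMN2 […]–luciferase reporter in which exon 7 inclusion puts luciferase in frame. Cells were plated 10-12 h before compound addition, then incubated 30-36 h at 37C. ONE-Glo luminescence was read; sodium butyrate at 4.5 mM final served as control.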
# ELG1 genotox – inducers of genotoxicity in HEK293T ELG1-luciferase cells. HEK293T ELG1-luciferase reporter, luminescence, 16 h. Potency, µM (titrated, usually from 46 µM), hits mostly activators. hit rate 1.3% among 330,000; further: nearly all actives have a fitted effect of over 60% in size
#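 Step 1: seed 2,000 HEK293T ELG1-luciferase cells per well. Step 2: add compound or DMSO, incubate 16 hr at 37 °C. Step 3: ONE-Glo, 30 min at room temperature, read luminescence.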
# FLuc counter – inhibits or activates purified firefly luciferase, miR-21 counter-screen. AID 588342. purified FLuc, Km substrates, luminescence inhibition. hit rate 6.9% among 360,000. Potency, µM (highest dose often 57.5 µM), hits mostly inhibitors; further: nearly all actives have a fitted effect of over 55% in size
# Target sequence (P08659 whole entry, looked up): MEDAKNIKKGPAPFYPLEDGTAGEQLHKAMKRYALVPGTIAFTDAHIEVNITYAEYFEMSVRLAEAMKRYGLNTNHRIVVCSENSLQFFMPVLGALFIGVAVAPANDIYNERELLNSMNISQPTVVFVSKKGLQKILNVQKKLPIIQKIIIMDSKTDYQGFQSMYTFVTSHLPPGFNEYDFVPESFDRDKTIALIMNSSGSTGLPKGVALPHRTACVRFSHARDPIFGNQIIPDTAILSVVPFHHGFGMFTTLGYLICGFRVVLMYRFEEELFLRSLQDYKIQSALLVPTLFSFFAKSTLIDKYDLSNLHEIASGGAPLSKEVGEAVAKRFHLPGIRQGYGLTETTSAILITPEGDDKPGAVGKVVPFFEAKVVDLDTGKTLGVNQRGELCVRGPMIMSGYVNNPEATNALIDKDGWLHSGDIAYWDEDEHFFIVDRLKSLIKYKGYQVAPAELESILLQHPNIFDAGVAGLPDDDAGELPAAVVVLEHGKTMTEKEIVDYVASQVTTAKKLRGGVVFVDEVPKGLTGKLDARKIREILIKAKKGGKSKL
#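 Purified P. pyralis luciferase (10nM final) with 10uM D-luciferin and 10uM ATP (Km levels) in 50mM Tris acetate pH 7.5, 10mM Mg acetate, 0.01% Tween-20, 0.05% BSA; qHTS 6-point titration, ~60 µM downward; luminescence read.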
# A number is an active result; 0 = inactive; ? = inconclusive; - = no result given; [ ] = another dose, or the depositor's remark. The call rests on the fitted dose curve; in most records, active means well fitted curve in the direction sought with a large enough effect; inconclusive means small, poorly fitted or top-dose-only effect, or another doubt; inactive means no such curve, though single readings can be large; an effect the other way counts as inactive or inconclusive.
SMILES,ELG1 repair inh,NPC1 promoter act,Rab9 promoter act,SMN2 splice up,ELG1 genotox,FLuc counter
CCn1nnc(NC(=O)c2ccc(-c3ccc(Cl)cc3)o2)n1,?,0,0,0,?,16.9µM
C/C(O)=C\c1nc2ccccc2oc1=O,0,0,0,0,0,0
COc1ccc(C(=O)/C=C(\C)NCc2ccc3c(c2)OCO3)cc1,0,0,0,-,0,0
Cc1cc(C(=O)COC(=O)c2cc(Cl)ccc2N)c(C)n1Cc1ccco1,?,3.55µM,2.51µM,14.1µM,9.2µM,2.39µM
Cn1cccc1C(=O)N/N=C/c1c(Cl)cccc1Cl,?,2.51µM,2.82µM,-,16.4µM,10.7µM
Nc1c(C(=O)c2ccc(Br)cc2)oc2ccccc12,?,0,0,?,0,0
Cc1cc(NC(=O)N2CCC(CN3CCOCC3)CC2)ccc1Br,-,-,-,-,-,0
CCOc1ccc(NC(=O)c2ccccc2OCC(=O)c2ccccc2)cc1,0,0,?,0,0,2.1µM
COc1cccc(NC(=O)Nc2ccc(Cc3ccncc3)cc2)c1,0,0,0,0,0,17µM
COc1ccc(-n2nnc3c(=O)n(CC(=O)Nc4ccc5c(c4)OCCO5)cnc32)cc1OC,?,0,0,-,?,0
CCc1c(C)nc2ncnn2c1N1CCC(C(=O)N2CCN(c3ccc(F)cc3)CC2)CC1,23µM,0,0,0,0,0
C=CCSc1n[nH]c(-c2ccc(OCCCC)cc2)n1,?,?,?,?,18µM,15µM
CC1CCCN(C(=O)CSc2nnc3ccccn23)C1 (centres undefined),?,0,0,-,0,0
C=CCc1c(C)nc(SC)nc1Nc1ccc(C(=O)O)cc1,?,0,0,0,0,0
O=c1c2ccccc2cnn1Cc1n[nH]c(=S)n1-c1ccc(Cl)cc1,0,0,0,0,0,0
Cc1cccc(Cn2nc(C)cc2NC(=O)CCCn2ccc([N+](=O)[O-])n2)c1,0,0,0,0,0,0
CC(=O)Nc1cccc(NC(=O)CSc2nnc(NC(=O)C3CC3)s2)c1,0,0,0,-,0,?
Cc1ccc(C(=O)Nc2ccn(Cc3ccc(F)cc3)n2)o1,?,?,?,-,0,15µM
O=c1c(C=NCCN2CCNCC2)c(-c2ccccc2)[nH]n1-c1ccc([N+](=O)[O-])cc1,?,?,?,-,0,?
Cc1cccc(NC(=O)c2c(O)c3ccccc3[nH]c2=O)c1,?,1.58µM,0.708µM,-,?,?
c1cncc(CSc2ccc(-c3cccnc3)nn2)c1,?,0,0,0,0,0
COc1ccc(OC)c(NC(=O)c2nnn(Cc3ccccc3C)c2N)c1,11µM,0,0,0,0,0
CCOc1ccc(Nc2ncnc3c2cnn3-c2ccccc2)cc1,0,0,0,0,18µM,0
Cc1ccc(SCC(=O)c2ccc[nH]2)cc1,?,?,?,?,?,23.9µM
Cc1ccc(Nc2nnc(SCC(=O)Nc3cccc(S(=O)(=O)N4CCCCC4)c3)s2)cc1,0,0,0,0,0,2.69µM
SMILES,ELG1 repair inh,NPC1 promoter act,Rab9 promoter act,SMN2 splice up,ELG1 genotox,FLuc counter
COc1ccc(S(=O)(=O)N2CCOCC2)cc1NC(=O)Cc1c(Cl)cccc1Cl,0,0,0,0,0,0
Oc1ccc(/C=C/c2ccc3cccc(O)c3n2)cc1Br,?,0,0,-,18µM,17µM
Cc1ccsc1/C=N/NC(=O)c1ccc2c(c1)OCCO2,?,0.631µM,0.355µM,-,1.64µM,0.953µM
CC(C)CCNC(=O)CN(Cc1ccco1)C(=O)CCC(=O)Nc1nccs1,0,0,0,-,0,0
COc1ccccc1C(=O)N=c1sc2c(C)ccc(OC)c2n1C,0,?,0,-,?,15µM
Cc1ccc(C2=NN(C(=S)Nc3ccccc3)C(c3ccco3)C2)cc1 (centres undefined),?,2.8µM,3.2µM,13µM,?,7.6µM
CCOc1ccc(N2C(=O)/C(=C/c3cc(OC)c(OC)c(OC)c3)N(CC(=O)OC)C2=S)cc1,?,0,0,0,0,0
O=C(c1cc(-c2cccc(Cl)c2)nc2ccccc12)N1CCCC1,0,0,0,-,0,17µM
CC(=O)c1sc(NC(=O)c2ccc(C(C)(C)C)cc2)nc1C,?,1.6µM,1.6µM,-,?,1.3µM
COc1ccc(CCN2C(=NC(=O)CC(C)C)SC3CS(=O)(=O)CC32)cc1OC (centres undefined),0,0,0,-,0,0
Cc1ccc(NC2=C(N3CCOCC3)C(=O)c3ccccc3C2=O)cc1,?,0,0,0,6.51µM,9.53µM
Nc1ccc(-c2ncc(-c3ccccc3)o2)cc1,?,0,0,-,?,1.5µM
COc1cc(C(=O)Nc2nc(-c3cccs3)cs2)cc(OC)c1OC,13µM,0,0,?,0,0
c1cnc2c(SCc3ccc(-c4nnco4)cc3)cccc2c1,?,?,?,0,0,24µM
C=CCOc1c(CNc2ccc(C(=O)O)cc2)cccc1OCC,?,?,?,?,0,21.3µM
Brc1ccc(CNc2ccc3ncccc3c2)cc1,?,?,0,-,?,11µM
N#Cc1ccc(C(=O)NC2=NCCS2)cc1,?,?,?,-,0,?
c1ccc2sc(N3CN(CCN4CCOCC4)CN(c4nc5ccccc5s4)C3)nc2c1,0,0,0,0,0,0
O=C(Nc1ncccn1)c1cc(-c2cccc(Br)c2)nc2ccccc12,?,0,0,0,0,27µM
O=C(CSc1nnc(NC(=O)c2ccco2)s1)Nc1cccc(F)c1,?,?,?,-,?,6.7µM
COc1ccc(-c2cn(-c3ccc(Br)cc3)c3[n+]2CCS3)cc1,0,0,0,0,0,0
COc1ccc(C(=O)Nc2cc3c(cc2C(=O)c2ccccc2Cl)OCCO3)cc1,-,-,-,0,-,0
Cc1ccc(C)c(N2N=C(C(=O)Nc3ccccc3N3CCCC3)CCC2=O)c1,?,0,0,-,0,0
CC1Cc2ccccc2N1C(=O)CSc1ncc(-c2ccc(F)cc2)n1C (centres undefined),?,3.5µM,1.1µM,13µM,?,1.9µM
CCOC(=O)c1ccc(-n2c(C)ccc2C)cc1,0,0,0,0,0,0
Cc1ccc2cc(/C=C/C(=O)c3ccco3)c(Cl)nc2c1,?,?,2.5µM,-,?,?
COC(=O)C1=C(c2ccc(OC)cc2)OC(=O)C1(C)C,0,0,0,-,0,0
Cc1ccccc1C(=O)Nc1cc(NC(=O)c2ccccc2C)cc(C(=O)O)c1,0,0,0,-,0,0
